Data taken from ChEMBL document CHEMBL3988442, “University of Dundee, Small-Polar-MMV Screening Library” (2021).
In all, about 48,000 compounds went through this assay and about 13,000 (27%) showed an effect of 50% or more. Some of the results follow.

Tested on: Wolbachia pipientis
Test: Anti-Wolbachia Cell-Based Screen
Format: functional
Design: scale not given: in the data most compounds retested in dose-response had high values
Conditions: 5 µM

Row | SMILES | Percent Effect [%]
1 | O=C(c1ccc(Cl)cc1)N1CCC(N2CCCCC2=O)CC1 | 103
2 | CN(C)C[C@H]1OC[C@@H]2CCN(C(=O)NCc3cccc(F)c3)C[C@@H]21 | 12.45
3 | CNS(=O)(=O)c1ccc(CN2CCCC2c2ccc(F)cc2)cc1 (configuration not stated) | -2.722
4 | O=C(Cc1ccc(S(=O)(=O)C(F)F)cc1)N1CCCC1 | -6.682
5 | O=C(NCC(O)COc1cccc(F)c1)c1ccoc1 (configuration not stated) | 11.74
6 | Cc1cccc(C2CCCN2C(=O)CN(C)S(C)(=O)=O)c1C (configuration not stated) | -12.58
7 | Cc1cccc(-c2nc(C)nn2CC(=O)N(C)C2CC2)c1 | -1.032
8 | COCCOc1ccc(CNc2nc3ccccc3o2)cn1 | 106.2
9 | Cc1ccc(-c2cc(C(F)(F)F)nc(N3CCOCC3)n2)s1 | 100.5
10 | CCCN1CCC2(C1)c1ccccc1S(=O)(=O)N2Cc1ccc(F)cc1 (configuration not stated) | 8.528
11 | Cc1nnsc1C(=O)N1CCN(CC2CC2)[C@@H]2CS(=O)(=O)C[C@@H]21 | 2.438
12 | COC(=O)c1ccc(Cn2cccc(C(F)(F)F)c2=O)c(OC)c1 | 9.312
13 | CSCc1cccc(S(=O)(=O)NCCCn2ccnc2)c1 | -11.24
14 | N#Cc1cnn(-c2ccc(C(=O)Nc3ccccn3)cc2)c1N | 2.958
15 | NC(=O)C1CCCN1CCCc1ccc(Cl)cc1 (configuration not stated) | -0.6682
16 | COCc1cnc2n1CCN(C(=O)c1cn(C)c3ccccc13)C2C (configuration not stated) | 101.2
17 | CN1CCOC(CNC(=O)CCCOCCc2ccccc2)C1 (configuration not stated) | -8.698
18 | O=C(Nc1ccccn1)C1CCN(Cc2cc3c(cc2O)OCO3)CC1 | 98.75
19 | COc1cccc(-n2c(C)cc(C(=O)NS(C)(=O)=O)c2C)c1 | -4.667
20 | CN1CC[C@]2(CN(Cc3cccs3)C[C@H]2c2ccccc2)C1=O | -2.755
21 | Cc1cc(=O)n(CC(=O)NC(C)C)c(Nc2ccc(F)c(C)c2)n1 | 119.3
22 | CCC(=O)N1CCC(n2cc(C(C)(C)O)nn2)CC1 | -6.105
23 | CN(Cc1ccco1)C(=O)CN1CCCC(Cn2cncn2)C1 (configuration not stated) | 5.962
24 | O=C(CCNc1ncccn1)NCc1csc(Br)c1 | 22.34
25 | CC(C)(C)OC(=O)N1CC(CC(=O)NCc2ccnc(C3CC3)c2)C1 | -29.57
26 | Cc1cc(C)n2c(CCCNS(=O)(=O)c3cccs3)nnc2n1 | 99.96

Row | SMILES | Percent Effect [%]
27 | CNC(=O)NCC1CCC2(CCN(C(=O)c3ccccc3)CC2)CO1 (configuration not stated) | 108.3
28 | Cc1c[nH]c(CN2CCCCC2CCn2ccnc2C)c(C)c1=O (configuration not stated) | -47.12
29 | Cc1cccc(CN(Cc2ccc(C)o2)C2CC(C)(C)NC(C)(C)C2)n1.O=C(O)CC(O)(CC(=O)O)C(=O)O | -13.89
30 | O=C(O)C(F)(F)F.O=S(=O)(C1CC1)N1CCC2(CCCN(c3ncccn3)C2)C1 (configuration not stated) | 97.03
31 | Cc1nc(-c2ccccc2F)sc1C(=O)N1CCN(C)CC1 | 3.843
32 | CCN(CC)Cc1cc(C(=O)N2CCC3(CCN(C)CC3)C2)c(C)o1 | 8.973
33 | CN(C)C(C)(C)CNC(=O)C(C)(C)c1ccccc1F | -19.41
34 | Cc1nnc(C(C)Nc2cccc(COCCOC(C)C)c2)o1 (configuration not stated) | -13.05
35 | Cc1ccc(CN2CCc3[nH]nc(C(=O)N4CCNC(=O)C4)c3C2)s1.O=C(O)C(F)(F)F | -6.156
36 | CNC(=O)NC1CC2(CCNCC2)c2ccc(C)cc21 (configuration not stated) | 2.029
37 | Cc1ccc(CN2CC3(CCN(C(=O)c4cscn4)C3)C2)s1.O=C(O)C(F)(F)F | -3.969
38 | CN(Cc1cc(Cl)c2c(c1)OCO2)Cc1cscn1 | 1.61
39 | CN(Cc1cccs1)C1CCC[C@@H]2CN(C(=O)c3cccn3C)C[C@H]12 (some centres not stated) | 17.98
40 | CC(C)(C)Cc1noc2ncc(C(=O)N3CCCSCC3)cc12 | -8.808
41 | NC(=O)CN1CCCC1c1csc(Nc2cnccn2)n1 (configuration not stated) | 66.85
42 | CC(C)C[C@H](N)C(=O)N1CC2(CCNCC2)c2cc(Cl)ccc21.Cl.Cl | 115.3
43 | OCC(O)CSCc1ccc(F)cc1Cl (configuration not stated) | -2.217
44 | CS(=O)(=O)c1ccc(NC(=O)N2CCc3sccc3C2)cn1 | 17.51
45 | Cc1cc(C)c(C#N)c(NCCSc2nncn2C)n1 | 98.82
46 | CN(Cc1cccc(-n2cccn2)c1)Cc1cccs1 | 32.49
47 | Cc1csc(NC(=O)C2CSCCC(=O)N2)n1 (configuration not stated) | -7.391
48 | CSc1ccc(NC(=O)Nc2ccc3c(c2)N(S(C)(=O)=O)CC3)cc1 | -6.619
49 | O=C(c1cnc(NCCC2CCCO2)c(Cl)c1)N1CCOCC1 (configuration not stated) | -6.598
50 | CCOCC(O)CN1CCN(C(=O)c2cccc(F)c2)CC1 (configuration not stated) | 0.952
51 | CN(C)CCN1CCCC12CCN(C(=O)c1cccn1C)CC2.O=C(O)C(F)(F)F.O=C(O)C(F)(F)F | -18.28
52 | COCc1nc(C(=O)NS(=O)(=O)c2ccc(OC)c(C)c2)cs1 | -15.7

Row | SMILES | Percent Effect [%]
53 | CCc1cnc(N2CC[C@@H]3CN(CCC(C)C)S(=O)(=O)[C@@H]3CC2)nc1.O=C(O)C(F)(F)F | -2.106
54 | CS(=O)(=O)c1cccc(S(=O)(=O)NC(=O)CC2CCCCC2)c1 | -9.509
55 | CCOc1ccc(-c2nc(CN(C)Cc3c(C)noc3C)cs2)cc1 | -23.12
56 | CC(C)C1CN(S(=O)(=O)c2ccc(C#N)cc2)CCS1 (configuration not stated) | -10.5
57 | CC(C)(C)c1coc([C@@H]2COCCN2Cc2ccccn2)n1 | -4.744
58 | COc1cccc(OCCNCc2ccccc2)c1.O=C(O)C(=O)O | 105.9
59 | O=C(C1CC1)N1CC2(CCNCC2)c2cc(F)ccc21.O=C(O)C(F)(F)F | -3.609
60 | Cc1nnc(SCCCNC(=O)Cc2ccc3c(c2)OCO3)s1 | -3.831
61 | COCC(C)NC(=O)CN1CCC2(CC1)OCCO2 (configuration not stated) | -2.993
62 | COc1ccc(C)cc1NC(=O)CNc1ccn(CC(N)=O)n1 | -13.27
63 | N#CCCN(CCC#N)C(=O)c1ccc(OCC2CC2)cc1 | 8.167
64 | COc1cccc(-c2nc3c([nH]2)CCNC3)c1F | -6.974
65 | Cc1nc2n(n1)CC(NCC(=O)NCC1(c3ccccc3)CC1)CC2 (configuration not stated) | -4.512
66 | CC(NC(=O)c1cccc(CCC(C)(C)O)c1)c1nnc(N)s1 (configuration not stated) | -8.452
67 | Cc1[nH]c2ccccc2c1CCNC(=O)N1CCC2(C1)OCCO2 | 5.663
68 | Cc1ccc(-c2nc(C3CCN(C(=O)c4ccn(C)n4)CC3)no2)cn1 | 126.5
69 | COCCCNC(=O)Nc1cccc2ncccc12 | 3.143
70 | C=Cn1cc(CN2CCN(CC3(c4ccccc4)CC3)CC2)c(C)n1 | 101.3
71 | O=C(C1CCC2(CCN(c3ncccn3)CC2)CO1)N1CCCC1 (configuration not stated) | 10.33
72 | O=C(NC1CCN(c2ncccn2)CC1)c1cc2c([nH]c1=O)CCC2 | 7.428
73 | Cn1cc(C(=O)N2CC[C@@H]3[C@@H]2CCN3c2ncc(F)cn2)cn1.O=C(O)C(F)(F)F | 3.256
74 | CC(C)CCNC(=O)c1cccnc1Oc1cccnc1 | 3.255
75 | Cl.NCC(=O)N1CCC(c2ccnc(Nc3cc(C(F)(F)F)ccn3)n2)C1 (configuration not stated) | 119.4
76 | c1ccc(C2CCCN2Cc2nc(-c3cnccn3)no2)nc1 (configuration not stated) | -14.84
77 | CC(C)N(C)Cc1cc(=O)n2c(n1)CN(C(=O)c1ccc[nH]1)CCC2 | 99.67
78 | Cc1cc(NCCNc2ccc(C#N)cn2)nc(C)n1 | -1.6

Row | SMILES | Percent Effect [%]
79 | CCc1n[nH]c(C2CN(C(=O)Cn3ccccc3=O)CCO2)n1 (configuration not stated) | 10.71
80 | CC(C)(O)CN1CCN(C(=O)COCC2CC2)CC1 | 6.995
81 | COC1CN(C(=O)CC2CCCC2)CCC(=O)N(C)c2ccccc21 (configuration not stated) | 101.3
82 | CC(CO)(NC(=O)Nc1nncs1)C1CCCCC1 (configuration not stated) | -9.276
83 | CCCC1CN(CC(C)C)C(=O)c2cccnc2O1 (configuration not stated) | 72.42
84 | O=C1NC2(CCc3ccccc31)CCN(C(=O)c1cccnc1)C2 (configuration not stated) | 113.1
85 | Cc1oncc1C(=O)N1CCC2(CCN(Cc3cccnc3)C2=O)C1.O=C(O)C(F)(F)F (configuration not stated) | 107.4
86 | CCc1nc(C)c(C(C)N(C)CCc2ccccn2)s1 (configuration not stated) | 10.86
87 | Cc1nc(O)cc(CCNc2nccc(CCC(F)(F)F)n2)n1 | 19.69
88 | Cc1csc(N2CCCN(C(=O)C(C(C)C)n3cncn3)CC2)n1 (configuration not stated) | -4.935
89 | CC(=O)N1CCCC(C(=O)NCc2noc(Cc3ccccc3)n2)C1 (configuration not stated) | 10.7
90 | COC(=O)C1CN(Cc2ccccc2C(C)(C)C#N)CCO1 (configuration not stated) | 1.007
91 | CCN(CC(=O)NC)S(=O)(=O)N1CCCCCC1 | -4.569
92 | COCC(Nc1ncnc2sc(C)c(C)c12)c1ccnn1C (configuration not stated) | -1.475
93 | Cc1cn2nc(N3CCCC3Cn3nc(C)nc3C)sc2n1 (configuration not stated) | 128.5
94 | O=C(c1cnccn1)N1CC(S(=O)(=O)c2ccc(Cl)cc2)C1 | 115.9
95 | CC(=O)c1ccc(N2CCN(C(=O)NCc3cc[nH]n3)CC2)cc1 | 106.6
96 | CN(C)C(=O)N1C[C@H]2CC[C@@H]1CN(C1Cc3ccccc3C1)C2 | 7.395
97 | CC(=O)NCCCSC1CCN(c2c(F)cccc2F)C1=O (configuration not stated) | 8.134
98 | CCCn1[nH]cc/c1=N\C(=O)CN1CCn2c(nnc2C2CC2)C1 | -10.08
99 | Cc1noc(C)c1CN1CCc2ncnc(-c3cnn(C)c3)c2CC1.O=C(O)C(F)(F)F | 103.6
100 | O=S(=O)(NC1CCN(CC(F)(F)F)C1)c1cc(F)cc(F)c1 (configuration not stated) | -11.02
101 | O=C(C1CCCO1)N1CCC(n2cc(-c3ccc(F)cc3)nn2)CC1 (configuration not stated) | -2.259
102 | Cc1ccc(N2Cc3nc(=O)[nH]n3C2=O)cc1 | -1.797
